The results in this text go back to ChEMBL document CHEMBL1961873, “Compounds: GSK PKIS; Assays: Nanosyn kinase panel” (2012).

The target in test [1] is Sphingosine kinase 1 (Homo sapiens) (UniProt Q9NYA1). The settings on record: at 1 µM.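 Note: mean SPHK1 inhibition value reported from the GSK PKIS kinase panel screen.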
Test [2] addresses T1, Sphingosine kinase 2 (Homo sapiens) (UniProt Q9NRA0).
T1 sequence (whole entry): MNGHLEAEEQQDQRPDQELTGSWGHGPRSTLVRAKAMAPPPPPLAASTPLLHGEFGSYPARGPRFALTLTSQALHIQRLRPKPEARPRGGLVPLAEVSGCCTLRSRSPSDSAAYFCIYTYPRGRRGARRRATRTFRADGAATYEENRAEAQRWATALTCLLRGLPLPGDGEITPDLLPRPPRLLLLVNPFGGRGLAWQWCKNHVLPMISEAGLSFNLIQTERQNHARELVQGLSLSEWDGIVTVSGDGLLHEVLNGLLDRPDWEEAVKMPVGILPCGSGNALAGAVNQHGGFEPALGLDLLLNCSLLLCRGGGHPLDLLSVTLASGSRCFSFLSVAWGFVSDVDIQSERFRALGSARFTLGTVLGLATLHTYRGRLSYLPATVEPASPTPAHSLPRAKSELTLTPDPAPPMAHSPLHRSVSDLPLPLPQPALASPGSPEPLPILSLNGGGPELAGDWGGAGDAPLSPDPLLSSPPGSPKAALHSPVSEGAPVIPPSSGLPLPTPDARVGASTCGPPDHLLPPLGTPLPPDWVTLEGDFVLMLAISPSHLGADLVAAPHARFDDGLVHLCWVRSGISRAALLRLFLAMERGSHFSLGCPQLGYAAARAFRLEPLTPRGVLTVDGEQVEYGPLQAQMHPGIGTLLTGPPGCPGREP
The conditions noted are these: at 0.1 µM.

Test [3] addresses T1, Sphingosine kinase 2 (Homo sapiens). The settings on record: at 1 µM.
Test [4] has as its target Casein kinase II subunit alpha (Homo sapiens) (UniProt P68400). The settings on record: at 0.1 µM.
For test [5] the target is unchanged. The settings on record: at 1 µM.
Test [6] has as its target T2, Inhibitor of nuclear factor kappa-B kinase subunit alpha (Homo sapiens) (UniProt O15111).
T2 sequence (whole entry): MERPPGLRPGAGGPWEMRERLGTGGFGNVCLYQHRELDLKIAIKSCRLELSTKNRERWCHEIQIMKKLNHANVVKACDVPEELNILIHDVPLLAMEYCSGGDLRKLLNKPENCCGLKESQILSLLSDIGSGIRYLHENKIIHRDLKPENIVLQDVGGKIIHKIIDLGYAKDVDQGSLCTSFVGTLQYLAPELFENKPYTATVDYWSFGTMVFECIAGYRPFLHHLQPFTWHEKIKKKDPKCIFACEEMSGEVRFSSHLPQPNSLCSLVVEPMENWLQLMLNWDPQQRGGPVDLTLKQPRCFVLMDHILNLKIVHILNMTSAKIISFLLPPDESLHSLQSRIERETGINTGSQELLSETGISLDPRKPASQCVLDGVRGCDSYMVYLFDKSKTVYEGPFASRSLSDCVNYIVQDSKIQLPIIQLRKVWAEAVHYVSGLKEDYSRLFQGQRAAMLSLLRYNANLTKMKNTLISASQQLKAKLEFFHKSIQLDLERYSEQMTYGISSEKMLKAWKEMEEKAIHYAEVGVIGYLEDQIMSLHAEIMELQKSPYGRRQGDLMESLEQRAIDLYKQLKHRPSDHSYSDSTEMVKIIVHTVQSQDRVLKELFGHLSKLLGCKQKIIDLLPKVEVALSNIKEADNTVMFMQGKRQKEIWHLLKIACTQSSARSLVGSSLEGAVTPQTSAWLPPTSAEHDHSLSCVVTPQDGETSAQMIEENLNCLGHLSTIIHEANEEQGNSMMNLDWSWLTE
The settings on record: at 0.1 µM.

Test [7] concerns the target T2, Inhibitor of nuclear factor kappa-B kinase subunit alpha (Homo sapiens). The settings on record: at 1 µM.
Test [8] addresses T3, Inhibitor of nuclear factor kappa-B kinase subunit beta (Homo sapiens) (UniProt O14920).
T3 sequence (whole entry): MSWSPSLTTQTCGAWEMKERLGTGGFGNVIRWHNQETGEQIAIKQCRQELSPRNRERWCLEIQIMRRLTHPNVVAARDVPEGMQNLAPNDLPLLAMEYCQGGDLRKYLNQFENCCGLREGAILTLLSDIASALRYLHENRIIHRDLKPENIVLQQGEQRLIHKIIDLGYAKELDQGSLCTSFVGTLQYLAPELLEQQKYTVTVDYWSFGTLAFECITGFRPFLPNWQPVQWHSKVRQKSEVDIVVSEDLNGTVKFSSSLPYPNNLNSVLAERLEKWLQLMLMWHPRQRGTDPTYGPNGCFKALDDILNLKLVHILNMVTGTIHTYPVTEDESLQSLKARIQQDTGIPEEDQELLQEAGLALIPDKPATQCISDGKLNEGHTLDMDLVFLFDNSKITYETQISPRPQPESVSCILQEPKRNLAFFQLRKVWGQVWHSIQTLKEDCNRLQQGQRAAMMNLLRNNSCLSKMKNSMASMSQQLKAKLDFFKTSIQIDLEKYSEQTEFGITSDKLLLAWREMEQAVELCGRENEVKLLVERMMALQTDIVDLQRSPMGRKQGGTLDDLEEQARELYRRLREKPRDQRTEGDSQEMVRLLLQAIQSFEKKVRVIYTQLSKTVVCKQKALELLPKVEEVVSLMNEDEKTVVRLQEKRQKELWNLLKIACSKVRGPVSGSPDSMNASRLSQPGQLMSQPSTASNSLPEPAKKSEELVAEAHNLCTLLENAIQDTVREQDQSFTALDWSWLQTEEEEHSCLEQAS
The settings on record: at 0.1 µM.

Test [9] deals with T3, Inhibitor of nuclear factor kappa-B kinase subunit beta (Homo sapiens). The conditions noted are these: at 1 µM.
Test [10] deals with T4, Inhibitor of nuclear factor kappa-B kinase subunit epsilon (Homo sapiens) (UniProt Q14164).
T4 sequence (whole entry): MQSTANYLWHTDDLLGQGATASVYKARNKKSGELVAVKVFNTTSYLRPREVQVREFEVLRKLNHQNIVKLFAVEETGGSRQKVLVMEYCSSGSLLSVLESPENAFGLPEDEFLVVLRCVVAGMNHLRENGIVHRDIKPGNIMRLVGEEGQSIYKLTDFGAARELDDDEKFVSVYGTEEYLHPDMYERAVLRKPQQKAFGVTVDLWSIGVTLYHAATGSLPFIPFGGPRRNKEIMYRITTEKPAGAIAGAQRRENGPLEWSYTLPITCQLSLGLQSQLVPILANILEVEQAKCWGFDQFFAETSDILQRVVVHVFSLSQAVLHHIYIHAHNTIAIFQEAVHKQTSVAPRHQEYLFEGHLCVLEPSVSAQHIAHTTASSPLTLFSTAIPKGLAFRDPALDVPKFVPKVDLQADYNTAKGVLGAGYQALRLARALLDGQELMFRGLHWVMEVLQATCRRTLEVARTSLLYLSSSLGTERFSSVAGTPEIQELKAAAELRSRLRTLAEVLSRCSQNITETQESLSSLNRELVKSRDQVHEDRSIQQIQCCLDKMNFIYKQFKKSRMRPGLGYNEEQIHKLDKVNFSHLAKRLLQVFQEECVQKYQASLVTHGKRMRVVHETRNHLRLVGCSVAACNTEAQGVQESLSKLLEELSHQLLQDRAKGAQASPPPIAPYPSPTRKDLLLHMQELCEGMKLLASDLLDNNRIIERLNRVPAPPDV
The settings on record: at 0.1 µM.

For test [11], the target named is T4, Inhibitor of nuclear factor kappa-B kinase subunit epsilon (Homo sapiens). The conditions noted are these: at 1 µM.
Test [12] has as its target T5, Serine/threonine-protein kinase Nek1 (Homo sapiens) (UniProt Q96PY6).
T5 sequence (whole entry): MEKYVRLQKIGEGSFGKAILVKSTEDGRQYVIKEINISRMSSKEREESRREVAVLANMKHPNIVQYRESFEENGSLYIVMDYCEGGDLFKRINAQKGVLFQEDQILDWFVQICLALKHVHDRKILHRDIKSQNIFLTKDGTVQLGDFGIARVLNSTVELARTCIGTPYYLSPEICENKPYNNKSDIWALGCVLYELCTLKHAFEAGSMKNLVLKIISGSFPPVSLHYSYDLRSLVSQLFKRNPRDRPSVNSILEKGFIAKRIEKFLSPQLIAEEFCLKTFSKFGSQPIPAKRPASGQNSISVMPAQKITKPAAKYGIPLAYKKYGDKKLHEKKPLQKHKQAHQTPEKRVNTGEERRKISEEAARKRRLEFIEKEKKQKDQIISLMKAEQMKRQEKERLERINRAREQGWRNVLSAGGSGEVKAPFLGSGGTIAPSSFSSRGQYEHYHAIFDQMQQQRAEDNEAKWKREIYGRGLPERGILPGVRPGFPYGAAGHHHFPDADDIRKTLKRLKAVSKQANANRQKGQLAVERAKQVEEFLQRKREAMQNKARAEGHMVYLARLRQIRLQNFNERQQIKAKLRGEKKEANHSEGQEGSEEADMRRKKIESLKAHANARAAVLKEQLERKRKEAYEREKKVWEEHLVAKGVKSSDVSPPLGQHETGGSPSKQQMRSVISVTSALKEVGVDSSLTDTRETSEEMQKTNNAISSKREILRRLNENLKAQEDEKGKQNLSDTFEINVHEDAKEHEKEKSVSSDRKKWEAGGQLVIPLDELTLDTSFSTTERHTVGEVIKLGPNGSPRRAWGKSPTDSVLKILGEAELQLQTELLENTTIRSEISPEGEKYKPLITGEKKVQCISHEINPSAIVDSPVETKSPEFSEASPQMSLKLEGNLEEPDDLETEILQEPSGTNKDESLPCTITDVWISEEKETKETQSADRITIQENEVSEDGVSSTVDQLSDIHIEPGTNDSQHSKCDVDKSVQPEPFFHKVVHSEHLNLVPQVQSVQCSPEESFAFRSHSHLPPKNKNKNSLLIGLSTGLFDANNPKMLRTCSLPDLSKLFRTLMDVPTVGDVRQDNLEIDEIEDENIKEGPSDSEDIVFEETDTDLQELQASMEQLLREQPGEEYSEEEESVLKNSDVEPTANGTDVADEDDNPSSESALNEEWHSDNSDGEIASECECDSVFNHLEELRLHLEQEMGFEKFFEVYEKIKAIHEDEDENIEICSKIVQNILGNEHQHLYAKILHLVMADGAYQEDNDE
The conditions noted are these: at 0.1 µM.

For test [13], the target named is T5, Serine/threonine-protein kinase Nek1 (Homo sapiens). The conditions noted are these: at 1 µM.
Test [14] concerns the target T6, Serine/threonine-protein kinase Nek2 (Homo sapiens) (UniProt P51955).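 Note: reported values are mean percent inhibition of NEK2.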
T6 sequence (whole entry): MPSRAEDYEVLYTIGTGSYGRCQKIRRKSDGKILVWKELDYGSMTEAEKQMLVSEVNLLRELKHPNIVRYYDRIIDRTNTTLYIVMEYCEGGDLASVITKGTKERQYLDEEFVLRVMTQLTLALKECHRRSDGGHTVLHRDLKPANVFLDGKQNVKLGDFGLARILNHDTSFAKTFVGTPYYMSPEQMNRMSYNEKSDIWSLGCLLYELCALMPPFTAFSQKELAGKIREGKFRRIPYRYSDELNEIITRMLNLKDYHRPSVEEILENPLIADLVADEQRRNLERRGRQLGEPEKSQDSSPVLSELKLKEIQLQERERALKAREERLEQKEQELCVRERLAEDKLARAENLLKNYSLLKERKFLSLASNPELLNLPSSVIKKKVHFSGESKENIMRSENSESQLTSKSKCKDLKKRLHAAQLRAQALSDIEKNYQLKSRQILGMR
The conditions noted are these: at 1 µM.

Test [15] has as its target Serine/threonine-protein kinase Nek6 (Homo sapiens) (UniProt Q9HC98). The conditions noted are these: at 0.1 µM.
Test [16] shares this target. The settings on record: at 1 µM.
Test [17] has as its target Serine/threonine-protein kinase Nek7 (Homo sapiens) (UniProt Q8TDX7). The conditions noted are these: at 0.1 µM.
For test [18] the target is unchanged. The settings on record: at 1 µM.
For test [19], the target named is T7, Serine/threonine-protein kinase Nek9 (Homo sapiens) (UniProt Q8TD19).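 Note: reported value is the mean percent inhibition of NEK9.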
T7 sequence (whole entry): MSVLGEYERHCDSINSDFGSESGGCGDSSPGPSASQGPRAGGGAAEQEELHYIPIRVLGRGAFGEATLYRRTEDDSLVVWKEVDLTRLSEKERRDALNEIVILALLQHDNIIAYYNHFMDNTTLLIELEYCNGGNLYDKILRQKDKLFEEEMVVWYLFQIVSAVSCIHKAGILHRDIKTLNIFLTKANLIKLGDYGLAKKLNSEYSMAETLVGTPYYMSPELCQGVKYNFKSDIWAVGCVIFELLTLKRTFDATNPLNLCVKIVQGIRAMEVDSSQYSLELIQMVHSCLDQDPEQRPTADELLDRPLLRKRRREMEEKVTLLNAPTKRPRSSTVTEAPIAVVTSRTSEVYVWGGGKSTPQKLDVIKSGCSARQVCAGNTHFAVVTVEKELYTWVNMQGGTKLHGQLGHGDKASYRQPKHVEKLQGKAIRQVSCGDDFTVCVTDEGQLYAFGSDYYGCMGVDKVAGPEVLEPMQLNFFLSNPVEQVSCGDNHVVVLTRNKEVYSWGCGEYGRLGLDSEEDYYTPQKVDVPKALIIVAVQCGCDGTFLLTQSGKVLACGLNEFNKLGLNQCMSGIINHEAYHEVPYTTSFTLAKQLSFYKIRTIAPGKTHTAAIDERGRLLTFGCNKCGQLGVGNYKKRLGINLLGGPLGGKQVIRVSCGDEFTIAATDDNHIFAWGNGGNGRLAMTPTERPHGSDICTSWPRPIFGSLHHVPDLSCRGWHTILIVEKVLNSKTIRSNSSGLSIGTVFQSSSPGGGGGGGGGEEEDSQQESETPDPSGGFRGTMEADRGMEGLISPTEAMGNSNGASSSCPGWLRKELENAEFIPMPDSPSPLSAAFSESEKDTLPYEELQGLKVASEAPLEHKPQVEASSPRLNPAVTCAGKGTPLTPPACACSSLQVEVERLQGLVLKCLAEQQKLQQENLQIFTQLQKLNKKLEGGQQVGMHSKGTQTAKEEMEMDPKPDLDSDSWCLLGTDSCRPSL
The conditions noted are these: at 0.1 µM.

SMILES strings stand for the structures.

Casein kinase II subunit alpha (Homo sapiens), sequence (P68400 whole entry, looked up): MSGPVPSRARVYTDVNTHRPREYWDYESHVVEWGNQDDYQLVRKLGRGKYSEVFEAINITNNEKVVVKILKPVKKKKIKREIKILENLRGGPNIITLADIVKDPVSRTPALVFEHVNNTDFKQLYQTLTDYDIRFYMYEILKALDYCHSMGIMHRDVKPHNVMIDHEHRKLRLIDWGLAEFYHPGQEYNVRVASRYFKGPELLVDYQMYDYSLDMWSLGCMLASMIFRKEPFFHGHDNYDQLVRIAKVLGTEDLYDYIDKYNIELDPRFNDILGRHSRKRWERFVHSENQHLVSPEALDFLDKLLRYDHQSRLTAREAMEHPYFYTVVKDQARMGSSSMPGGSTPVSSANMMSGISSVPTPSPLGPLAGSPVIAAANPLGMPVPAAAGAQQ
Serine/threonine-protein kinase Nek6 (Homo sapiens), sequence (Q9HC98 whole entry): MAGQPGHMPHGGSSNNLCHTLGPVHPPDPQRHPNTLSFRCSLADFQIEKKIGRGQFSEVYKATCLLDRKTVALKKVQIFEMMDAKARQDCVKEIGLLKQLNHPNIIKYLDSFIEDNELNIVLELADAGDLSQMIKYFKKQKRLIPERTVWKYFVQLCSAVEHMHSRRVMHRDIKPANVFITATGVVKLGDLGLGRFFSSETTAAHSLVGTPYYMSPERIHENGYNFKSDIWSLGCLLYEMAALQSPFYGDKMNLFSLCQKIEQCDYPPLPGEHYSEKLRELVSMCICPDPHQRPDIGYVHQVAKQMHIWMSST
Serine/threonine-protein kinase Nek7 (Homo sapiens), sequence (Q8TDX7 whole entry, looked up): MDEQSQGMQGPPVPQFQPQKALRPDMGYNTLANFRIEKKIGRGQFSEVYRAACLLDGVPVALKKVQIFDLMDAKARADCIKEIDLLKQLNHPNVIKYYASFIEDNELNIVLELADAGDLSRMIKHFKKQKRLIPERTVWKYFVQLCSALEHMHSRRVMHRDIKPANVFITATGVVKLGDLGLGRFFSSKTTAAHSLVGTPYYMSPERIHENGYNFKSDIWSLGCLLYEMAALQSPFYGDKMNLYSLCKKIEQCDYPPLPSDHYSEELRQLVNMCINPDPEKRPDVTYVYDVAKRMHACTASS
Sphingosine kinase 1 (Homo sapiens), sequence (Q9NYA1 whole entry): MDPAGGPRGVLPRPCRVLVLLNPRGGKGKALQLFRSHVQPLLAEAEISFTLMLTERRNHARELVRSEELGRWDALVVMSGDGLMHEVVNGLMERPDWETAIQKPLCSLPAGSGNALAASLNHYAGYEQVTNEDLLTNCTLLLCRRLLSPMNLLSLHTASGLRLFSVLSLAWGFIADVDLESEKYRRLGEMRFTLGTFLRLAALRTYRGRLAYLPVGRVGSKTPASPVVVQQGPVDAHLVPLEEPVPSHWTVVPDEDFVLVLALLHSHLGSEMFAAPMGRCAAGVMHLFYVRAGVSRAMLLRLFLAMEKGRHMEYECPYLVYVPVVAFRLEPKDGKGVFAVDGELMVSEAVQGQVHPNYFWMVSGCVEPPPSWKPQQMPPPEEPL

Turning to `COc1cc2c(cc1Nc1nc(Nc3ccsc3C(N)=O)c3cc[nH]c3n1)N(C(=O)CN(C)C)CCC2`, the inhibition – broadly, the change of the read-out against control, counted positive when it falls – in [1] was 0.45%; in test [2], 4.92%; in test [3], -0.26%; in test [4], 8.25%; in test [5], 37.7%; in [6] it was -7.1%. Also, the inhibition in test [7] is -1.3%; in test [8] it was 2.95%; in test [9], -1.2%; in test [10], -5.2%; in test [11], 9.27%; in test [12] it was 0.09%. The inhibition in test [13] was 0.97%; in [14], 6.67%; in [15], 1.52%; in [16], -0.11%; in [17] it was 1.7%; in test [18], 9.62%. Besides, the inhibition in [19] was 1.89%.
